Assay [1] in a line: ATG_GLI_CIS: Attagene CIS-FACTORIAL HepG2 Assay for human Zinc Finger Protein GLI1 (AID 2282945). Conditions: HepG2, Attagene cis-factorial reporter mRNA, GLI element; actives raise or lower the signal. In short, it runs like this: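 Bidirectional curve fits relative to DMSO, using reporter mRNA levels from RT-PCR plus capillary electrophoresis. Cells were HepG2 transiently carrying cis-regulated reporter constructs, harvested 24 h after dosing.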

Assay [2] addresses Bile acid receptor (Homo sapiens) (UniProt Q96RI1). Description: ATG_IR1_CIS: Attagene CIS-FACTORIAL HepG2 Assay for human Nuclear Receptor Subfamily 1 Group H Member 4 (NR1H4), IR1 submotif (AID 2282946). Particulars: IR1 reporter transcription, actives raise or lower the signal. In short, it runs like this: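 HepG2 cells transiently transfected with multiplexed cis-element reporter units read endogenous transcription factor activity. After 24 h compound exposure, reporter mRNA was quantified by RT-PCR, fluorescent labelling, HpaI digestion and capillary electrophoresis; bidirectional fitting versus DMSO baseline.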

Assay [3] in a line: ATG_GRE_CIS: Attagene CIS-FACTORIAL HepG2 Assay for human Glucocorticoid Response Elements (GRE) (AID 2282947). Particulars: HepG2 GRE cis-reporter, Attagene multiplex mRNA; actives raise or lower the signal. In short, it runs like this: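 Multiplexed cis-reporter mRNA induction, HepG2, 24 h post-dose. RT-PCR, FAM-labelled, HpaI-digested amplicons by CE. Bidirectional fit vs DMSO.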

A short description of assay [4]: ATG_ISRE_CIS: Attagene CIS-FACTORIAL HepG2 Assay for human Interferon Regulatory Factor 1 (IRF1) binding to an Interferon-Stimulated Response Element (ISRE) (AID 2282948). Particulars: HepG2 ISRE cis-reporter (Attagene), mRNA transcription readout; actives raise or lower the signal. In short, it runs like this: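 Endogenous transcription factor activity read as reporter transcript abundance via RT-PCR and capillary electrophoresis. HepG2 cells transiently transfected, 24 h chemical exposure. Gain or loss fitted against DMSO baseline.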

A short description of assay [5]: ATG_M_32_CIS: Attagene CIS-FACTORIAL HepG2 Assay for M32 Transcription Factor (Internal Marker) (AID 2282949).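 Also: background control marker of the multiplexed CIS panel rather than a real target.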 Conditions: HepG2 Attagene cis-factorial M32 reporter, mRNA; actives raise or lower the signal. In short, it runs like this:
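Using DMSO as baseline, bidirectional curve fits were applied to reporter mRNA signals. These came from transiently transfected HepG2 cells exposed for 24 h, with RNA analysed by RT-PCR, FAM primer extension, HpaI digestion and CE.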

The nature of assay [6]: ATG_M_06_CIS: Attagene CIS-FACTORIAL HepG2 Assay for M06 Transcription Factor (Internal Marker) (AID 2282950). Particulars: HepG2 Attagene CIS-FACTORIAL M06 internal marker reporter; actives raise or lower the signal. In short, it runs like this: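 One of many multiplexed endpoints: HepG2 reporter mRNA after 24 h dosing, detected by RT-PCR and capillary electrophoresis fluorescence; gain or loss of signal analysed against DMSO.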

In assay [7] the target is Hypoxia-inducible factor 1-alpha (Homo sapiens) (UniProt Q16665). Kind of assay: ATG_HIF1a_CIS: Attagene CIS-FACTORIAL HepG2 Assay for human Hypoxia Inducible Factor 1 (HIF1A) (AID 2282951). Conditions: HepG2 Attagene cis-factorial HIF1a reporter transcription; actives raise or lower the signal. In short, it runs like this: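 After 24 h chemical exposure of reporter-transfected HepG2 cells, reporter cDNA was PCR-amplified, labelled by 6-FAM primer extension (2 min 95 C, 20 s 68 C, 10 min 72 C), HpaI-cut (2 h, 37 C) and analysed by CE.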
Sequence of Hypoxia-inducible factor 1-alpha (Homo sapiens) (Q16665 whole entry, looked up): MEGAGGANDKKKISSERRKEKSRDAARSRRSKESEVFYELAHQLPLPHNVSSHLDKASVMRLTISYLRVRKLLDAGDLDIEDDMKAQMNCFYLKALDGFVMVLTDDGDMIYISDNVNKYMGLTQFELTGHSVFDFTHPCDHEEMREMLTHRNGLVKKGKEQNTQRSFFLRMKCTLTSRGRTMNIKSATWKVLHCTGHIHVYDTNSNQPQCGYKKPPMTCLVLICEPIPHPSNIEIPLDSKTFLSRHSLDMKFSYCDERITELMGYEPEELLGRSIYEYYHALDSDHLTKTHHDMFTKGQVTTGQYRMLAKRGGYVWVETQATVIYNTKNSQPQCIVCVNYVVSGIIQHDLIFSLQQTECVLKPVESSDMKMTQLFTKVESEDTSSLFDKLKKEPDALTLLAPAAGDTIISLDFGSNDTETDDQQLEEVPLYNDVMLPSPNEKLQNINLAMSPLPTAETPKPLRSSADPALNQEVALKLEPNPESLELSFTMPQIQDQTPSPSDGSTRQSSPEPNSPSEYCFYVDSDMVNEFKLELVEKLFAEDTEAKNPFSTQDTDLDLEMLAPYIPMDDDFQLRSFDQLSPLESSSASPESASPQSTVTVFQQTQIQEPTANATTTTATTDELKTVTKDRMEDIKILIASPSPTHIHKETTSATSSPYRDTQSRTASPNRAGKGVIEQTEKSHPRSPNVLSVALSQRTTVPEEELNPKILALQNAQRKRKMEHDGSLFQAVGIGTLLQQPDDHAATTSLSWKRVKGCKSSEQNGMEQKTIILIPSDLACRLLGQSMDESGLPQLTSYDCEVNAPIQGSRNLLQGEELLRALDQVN

The target in assay [8] is Hepatocyte nuclear factor 6 (Homo sapiens) (UniProt Q9UBC0). Description: ATG_HNF6_CIS: Attagene CIS-FACTORIAL HepG2 Assay for human Hepatocyte Nuclear Factor 6 (HNF6) (AID 2282952). Particulars: HepG2 Attagene cis-factorial HNF6 reporter transcription; actives raise or lower the signal. In short, it runs like this:
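Using cis-element reporters in HepG2 liver cells, the assay tracks endogenous factor-driven transcription 24 h post-dosing. Signal comes from 6-FAM-labelled, HpaI-digested RT-PCR fragments, with gain or loss scored against DMSO.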

Assay [9] has as its target Heat shock factor protein 1 (Homo sapiens) (UniProt Q00613). Kind of assay: ATG_HSE_CIS: Attagene CIS-FACTORIAL HepG2 Assay for human Heat Shock Transcription Factor 1 (HSE) (AID 2282953). Conditions: HepG2 HSE cis-reporter, Attagene RNA transcription; actives raise or lower the signal. In short, it runs like this:
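Using HepG2 with transfected cis-driven reporter constructs, compound effects on endogenous factor activity are scored as reporter mRNA change at 24 h. Detection: RT-PCR, HpaI digestion, capillary electrophoresis; bidirectional fitting to DMSO.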

The nature of assay [10]: ATG_MRE_CIS: Attagene CIS-FACTORIAL HepG2 Assay for human Metal Responsive Element (MRE) (AID 2282954). Conditions: HepG2 MRE cis-reporter transcription, Attagene multiplex; actives raise or lower the signal. In short, it runs like this: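 Multiplexed cis-reporter assay in human HepG2 liver cells, 24 h incubation with test chemical. Reporter transcripts measured by RT-PCR and capillary electrophoresis; values from bidirectional curve fitting versus DMSO.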

Assay [11] in a line: ATG_PBREM_CIS: Attagene CIS-FACTORIAL HepG2 Assay for human Phenobarbital-responsive Enhancer Module (PBREM) (AID 2282955). Particulars: HepG2 PBREM cis-reporter, Attagene multiplexed transcription; actives raise or lower the signal. In short, it runs like this: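 Measures endogenous factor action on a phenobarbital-responsive enhancer module. HepG2 transiently carrying cis reporters, 24 h treatment, mRNA read-out by RT-PCR plus capillary electrophoresis.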

For assay [12], the target named is Paired box protein Pax-6 (Homo sapiens) (UniProt P26367). Kind of assay: ATG_Pax6_CIS: Attagene CIS-FACTORIAL HepG2 Assay for human Paired Box 6 (PAX6) (AID 2282956). Particulars: HepG2 CIS-FACTORIAL PAX6 reporter transcription, RNA readout; actives raise or lower the signal. In short, it runs like this:
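Read-out is reporter transcript level, measured by RT-PCR with fluorescent primer extension and capillary electrophoresis after 24 h dosing of transfected HepG2 cells. Activity in either direction fitted relative to DMSO control.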

The nature of assay [13]: ATG_PXRE_CIS: Attagene CIS-FACTORIAL HepG2 Assay for human Pregnane X Receptor Element (PXRE) (AID 2282957). Particulars: HepG2 Attagene CIS-FACTORIAL PXRE reporter, mRNA; actives raise or lower the signal. In short, it runs like this:
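Using HepG2 transfected with multiple reporter transcription units, endogenous factor-driven transcription was scored as reporter mRNA after 24 h exposure.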

Assay [14] can be described thus: ATG_PPRE_CIS: Attagene CIS-FACTORIAL HepG2 Assay for human Peroxisome Proliferator-activated Response Element (PPRE) (AID 2282958). Conditions: HepG2 PPRE cis-element reporter, Attagene transcription factor profiling; actives raise or lower the signal. In short, it runs like this:
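PPRE activity in HepG2: transient cis-reporter transfection, 24 h compound incubation, reporter mRNA by RT-PCR and CE fluorescence; gain/loss fitted against DMSO.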

The nature of assay [15]: ATG_RORE_CIS: Attagene CIS-FACTORIAL HepG2 Assay for human RAR-related Orphan Receptor Element (RORE) (AID 2282959). Conditions: HepG2 Attagene cis-factorial RORE reporter, mRNA; actives raise or lower the signal. In short, it runs like this:
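A 24-hour exposure of transfected HepG2 hepatoma cells precedes RNA isolation and reporter RT-PCR. Labeled products are digested with HpaI and resolved by capillary electrophoresis, with gain or loss of signal scored relative to DMSO.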

Assay [16] is described as follows: ATG_Sox_CIS: Attagene CIS-FACTORIAL HepG2 Assay for human SRY-box transcription factor (SOX) (AID 2282960). Conditions: HepG2 Attagene cis-factorial SOX reporter, mRNA; actives raise or lower the signal. In short, it runs like this: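 HepG2, cis reporter units, 24 h exposure. Reporter mRNA: RT-PCR → FAM labelling → HpaI → CE fluorescence. Bidirectional fit vs DMSO.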

Assay [17] addresses Transcription factor Sp1 (Homo sapiens) (UniProt P08047). Kind of assay: ATG_Sp1_CIS: Attagene CIS-FACTORIAL HepG2 Assay for human Specificity Protein 1 (Sp1) (AID 2282961). Particulars: HepG2 Sp1 cis-reporter transcription, actives raise or lower the signal. In short, it runs like this:
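Liver-derived HepG2 cells, cis-element reporter library, 24 h treatment; RNA isolated, cDNA amplified with reporter-specific primers, FAM-labeled fragments sized on capillary analyzer. DMSO baseline, bidirectional curve fit.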

Assay [18] in a line: ATG_SREBP_CIS: Attagene CIS-FACTORIAL HepG2 Assay for human Sterol Regulatory Element Binding (SREBP) (AID 2282962). Particulars: HepG2 Attagene cis-factorial SREBP reporter, mRNA; actives raise or lower the signal. In short, it runs like this: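 Endogenous SREBP activity read as cis-element-driven reporter transcript in transiently transfected HepG2, 24 h post-dosing; quantified via RT-PCR plus capillary electrophoresis of fluorescent fragments. Gain or loss of signal fitted relative to DMSO baseline.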

The target in assay [19] is Signal transducer and activator of transcription 3 (Homo sapiens) (UniProt P40763). Description: ATG_STAT3_CIS: Attagene CIS-FACTORIAL HepG2 Assay for human Signal Transducer and Activator of Transcription 3 (STAT3) (AID 2282963). Particulars: HepG2, Attagene cis-factorial STAT3 reporter transcription; actives raise or lower the signal. In short, it runs like this:
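Cis-factorial format: endogenous transcription factors in HepG2 drive transfected reporter units. After 24 h treatment, reporter RNA was reverse-transcribed, amplified, FAM-labelled and HpaI-digested before CE analysis; activity scored in both directions against DMSO.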

Assay [20] in a line: ATG_TA_CIS: Attagene CIS-FACTORIAL HepG2 Assay for human TA Basal Promoter (AID 2282964). Conditions: HepG2 Attagene CIS-factorial TA basal promoter reporter; actives raise or lower the signal. In short, it runs like this:
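Transient MRTU transfection of HepG2 preceded 24 h compound exposure. Reporter mRNA levels were then read by RT-PCR with capillary electrophoresis, and this background-control endpoint was fitted bidirectionally to DMSO.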

Active and inactive are the calls of the source. The calls were made as follows: active = hit-call score of the fitted dose curve at least 0.9, where 1 is the maximum; inactive = score below 0.9.

Sequence of Paired box protein Pax-6 (Homo sapiens) (P26367 whole entry, looked up): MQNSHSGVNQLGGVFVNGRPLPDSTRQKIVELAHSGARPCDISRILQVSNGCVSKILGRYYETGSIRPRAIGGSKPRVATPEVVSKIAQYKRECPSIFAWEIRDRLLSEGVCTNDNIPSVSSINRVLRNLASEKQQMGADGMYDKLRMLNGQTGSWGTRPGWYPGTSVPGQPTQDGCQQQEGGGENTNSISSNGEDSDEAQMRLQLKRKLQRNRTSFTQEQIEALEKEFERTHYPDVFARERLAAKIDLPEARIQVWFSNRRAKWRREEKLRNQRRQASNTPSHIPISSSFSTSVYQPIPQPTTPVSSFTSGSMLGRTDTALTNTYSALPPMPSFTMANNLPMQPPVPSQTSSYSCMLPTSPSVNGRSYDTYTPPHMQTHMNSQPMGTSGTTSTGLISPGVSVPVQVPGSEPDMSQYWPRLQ
Sequence of Bile acid receptor (Homo sapiens) (Q96RI1 whole entry, looked up): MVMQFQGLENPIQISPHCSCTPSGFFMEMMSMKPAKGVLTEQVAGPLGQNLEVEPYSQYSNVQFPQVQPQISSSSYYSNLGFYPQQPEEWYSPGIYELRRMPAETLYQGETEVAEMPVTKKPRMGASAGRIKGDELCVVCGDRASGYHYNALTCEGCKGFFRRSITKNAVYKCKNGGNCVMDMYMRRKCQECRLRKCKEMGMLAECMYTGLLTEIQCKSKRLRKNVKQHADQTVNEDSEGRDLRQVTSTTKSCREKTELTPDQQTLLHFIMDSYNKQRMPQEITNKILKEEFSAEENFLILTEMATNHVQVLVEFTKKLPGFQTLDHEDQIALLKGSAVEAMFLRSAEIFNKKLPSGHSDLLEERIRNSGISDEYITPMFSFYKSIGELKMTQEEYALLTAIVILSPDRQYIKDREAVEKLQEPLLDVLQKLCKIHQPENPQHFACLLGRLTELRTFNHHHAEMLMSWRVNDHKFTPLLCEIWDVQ
Sequence of Heat shock factor protein 1 (Homo sapiens) (Q00613 whole entry, looked up): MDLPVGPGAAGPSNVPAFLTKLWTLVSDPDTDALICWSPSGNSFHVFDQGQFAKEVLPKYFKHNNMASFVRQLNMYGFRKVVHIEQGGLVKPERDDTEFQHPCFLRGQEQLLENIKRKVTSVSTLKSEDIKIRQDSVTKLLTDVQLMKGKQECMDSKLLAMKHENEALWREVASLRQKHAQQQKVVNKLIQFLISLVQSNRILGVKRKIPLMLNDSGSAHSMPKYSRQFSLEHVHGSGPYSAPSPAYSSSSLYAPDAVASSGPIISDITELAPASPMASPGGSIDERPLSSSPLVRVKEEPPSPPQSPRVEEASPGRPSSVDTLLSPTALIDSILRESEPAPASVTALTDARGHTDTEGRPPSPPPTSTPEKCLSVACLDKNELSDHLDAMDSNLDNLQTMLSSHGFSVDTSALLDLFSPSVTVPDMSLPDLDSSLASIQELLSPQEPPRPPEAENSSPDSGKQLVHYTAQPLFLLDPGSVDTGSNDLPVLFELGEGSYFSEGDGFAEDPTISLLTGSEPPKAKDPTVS
Sequence of Hepatocyte nuclear factor 6 (Homo sapiens) (Q9UBC0 whole entry, looked up, the tested form may be a part): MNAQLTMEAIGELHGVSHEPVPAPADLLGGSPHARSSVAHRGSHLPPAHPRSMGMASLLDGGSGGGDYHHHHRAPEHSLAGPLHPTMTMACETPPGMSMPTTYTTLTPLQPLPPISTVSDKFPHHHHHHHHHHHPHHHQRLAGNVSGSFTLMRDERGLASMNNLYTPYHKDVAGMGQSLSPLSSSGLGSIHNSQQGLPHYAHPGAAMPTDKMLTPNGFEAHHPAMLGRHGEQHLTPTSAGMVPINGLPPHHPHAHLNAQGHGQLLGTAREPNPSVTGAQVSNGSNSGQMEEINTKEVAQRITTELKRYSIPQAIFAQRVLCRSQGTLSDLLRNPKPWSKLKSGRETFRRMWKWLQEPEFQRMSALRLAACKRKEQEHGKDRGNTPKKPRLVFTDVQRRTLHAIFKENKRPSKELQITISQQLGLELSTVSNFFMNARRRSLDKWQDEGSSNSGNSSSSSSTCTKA
Sequence of Signal transducer and activator of transcription 3 (Homo sapiens) (P40763 whole entry, looked up): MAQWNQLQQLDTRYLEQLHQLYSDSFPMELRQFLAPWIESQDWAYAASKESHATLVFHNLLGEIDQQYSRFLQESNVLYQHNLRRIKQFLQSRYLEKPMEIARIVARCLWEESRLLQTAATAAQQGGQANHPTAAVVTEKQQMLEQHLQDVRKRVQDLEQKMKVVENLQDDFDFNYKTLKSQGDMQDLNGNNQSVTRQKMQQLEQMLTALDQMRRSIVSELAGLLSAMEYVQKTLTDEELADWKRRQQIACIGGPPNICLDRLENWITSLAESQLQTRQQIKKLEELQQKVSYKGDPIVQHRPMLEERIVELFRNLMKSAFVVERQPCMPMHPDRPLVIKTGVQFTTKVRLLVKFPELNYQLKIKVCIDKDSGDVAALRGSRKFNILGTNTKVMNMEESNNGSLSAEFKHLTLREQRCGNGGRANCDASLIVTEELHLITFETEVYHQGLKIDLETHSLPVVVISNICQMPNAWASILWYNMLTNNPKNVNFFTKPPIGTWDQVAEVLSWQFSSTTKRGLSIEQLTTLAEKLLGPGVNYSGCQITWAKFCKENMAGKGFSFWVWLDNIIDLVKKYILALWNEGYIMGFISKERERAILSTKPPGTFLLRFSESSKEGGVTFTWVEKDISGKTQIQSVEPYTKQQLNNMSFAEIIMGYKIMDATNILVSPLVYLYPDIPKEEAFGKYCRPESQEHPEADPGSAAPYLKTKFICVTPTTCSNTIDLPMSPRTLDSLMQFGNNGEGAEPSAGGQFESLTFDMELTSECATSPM
Sequence of Transcription factor Sp1 (Homo sapiens) (P08047 whole entry, looked up, the tested form may be a part): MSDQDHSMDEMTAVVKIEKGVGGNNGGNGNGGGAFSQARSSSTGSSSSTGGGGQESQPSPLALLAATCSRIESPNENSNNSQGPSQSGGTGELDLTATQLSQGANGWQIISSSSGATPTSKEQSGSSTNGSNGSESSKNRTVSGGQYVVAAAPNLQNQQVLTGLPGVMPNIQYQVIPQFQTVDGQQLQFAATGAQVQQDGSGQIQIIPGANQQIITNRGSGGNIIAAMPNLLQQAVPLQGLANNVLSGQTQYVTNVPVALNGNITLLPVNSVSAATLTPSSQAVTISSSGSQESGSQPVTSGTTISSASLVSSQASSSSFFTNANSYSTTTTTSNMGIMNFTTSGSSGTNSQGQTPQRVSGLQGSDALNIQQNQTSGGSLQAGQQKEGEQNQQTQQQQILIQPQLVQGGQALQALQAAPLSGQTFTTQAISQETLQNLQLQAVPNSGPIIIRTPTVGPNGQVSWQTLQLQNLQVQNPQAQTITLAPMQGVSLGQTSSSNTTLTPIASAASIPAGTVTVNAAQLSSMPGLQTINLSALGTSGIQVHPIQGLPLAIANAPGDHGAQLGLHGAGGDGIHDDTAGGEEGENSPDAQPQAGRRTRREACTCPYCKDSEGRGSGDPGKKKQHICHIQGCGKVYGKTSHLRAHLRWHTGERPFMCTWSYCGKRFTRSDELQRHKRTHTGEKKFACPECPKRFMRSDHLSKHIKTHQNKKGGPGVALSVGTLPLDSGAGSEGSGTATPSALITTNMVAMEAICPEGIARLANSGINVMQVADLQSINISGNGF

For the molecule `CC[C@H](C)[C@@H](C(=O)O)n1sc2ccccc2c1=O`, the result in [1], in assay [2], in [3], in assay [4], in [5] and in assay [6] was inactive. Also, the molecule was called inactive in assay [7], in assay [8], in [9], in assay [10], in assay [11] and in assay [12]. Also, the call in assay [13], in [14], in assay [15], in assay [16], in [17] and in [18] was inactive. The call in [19] and in assay [20] was inactive.
For `Cc1cc(C)c(O)c(C)c1`, the result in assay [1], in [2], in [3], in assay [4], in assay [5] and in assay [6] was inactive. For the same molecule, the result in assay [7], in assay [8], in [9], in assay [10], in assay [11] and in [12] was inactive. For the same molecule, the result in assay [13], in assay [14], in [15], in [16], in [17] and in [18] was inactive. For the same molecule, the molecule was called inactive in assay [19] and in assay [20].
The AC50 is the concentration at which the activity in the assay is half-maximal. For the molecule `CCc1nn(C2CCCCC2)c2cc(C3(C#N)CCC(C(=O)O)CC3)ccc12` (centres undefined), the result in assay [1], in [2], in assay [3], in assay [5], in [8] and in [9] was inactive. The outcome in assay [11], in [13], in [16], in assay [17] and in [19] was inactive. Besides, the AC50 is 67.2 µM (active) in [4]; 100 µM (active) in [7]; 100 µM (active) in [10]; 100 µM (active) in assay [12]; 0.438 µM (active) in assay [14]; 32.4 µM (active) in assay [15]. In addition, the AC50 in assay [18] was 65.5 µM (active); in assay [20], 69.9 µM (active).
